In all, about 2,100 compounds went through this assay and about 1,100 (52%) were called active. Not shown: some 29% with an inconclusive outcome. Calls come from the whole dose curve; as a rule, active = well fitted inhibition curve with a large enough effect; inconclusive = small, poorly fitted or top-dose-only effect; inactive = no such curve, though single readings can be large or run the other way. So high a share suggests a set chosen from earlier hits. Some of the results follow.
Biological target: DNA dC->dU-editing enzyme APOBEC-3F (Homo sapiens) (UniProt Q8IUX4)
Experiment: qHTS for inhibitors of Vif-A3F interactions: Cherry picks counterscreen; note: nearly all actives have a fitted effect of over 65% in size
Conditions: HeLa A3F-eYFP/Vif cells, eYFP fluorescence, 24 h; series mostly up to 46.1 µM; activity, negative = inhibitor: at the top concentration
From the text: The recent discovery and characterization of host restriction factors, which provide a potent defense to invading retroviruses, has provided new targets for antiviral drug development. APOBEC3G (A3G) and APOBEC3F (A3F) are potent cytidine deaminases that block HIV-1 replication; HIV-1 expresses the Vif protein, which counteracts A3G and A3F by binding to them and inducing their proteasomal degradation. The Vif-A3G and Vif-A3F interactions provide two potential targets for development of small molecules which can interfere with the ability of Vif to degrade A3G or A3F. […] To identify inhibitors that can interfere with Vif mediated degradation of A3G and A3F, we have developed Hela cell lines that stably express A3G or A3F tagged with eYFP at the C-terminal end (A3G-eYFP or A3F-eYFP, respectively) and Vif. In the absence of an inhibitor, Vif induces degradation of A3G-eYFP and A3F-eYFP, and the cells are not fluorescent. In the presence of an inhibitor, it is expected that Vif will be unable to degrade A3G-eYFP and/or A3F-eYFP, resulting in an increase in yellow fluorescence. In this counterscreen assay, Vif A3F was screened against the cherry picks ordered from the MLSMR. NIH Chemical Genomics Center [NCGC] NIH Molecular Libraries Probe Centers Network [MLPCN] MLPCN Grant: MH093245 Assay Submitter (PI): Vinay Pathak, National Cancer Institute
A3F-Vif cells were harvested from T225 flask and resuspended in phenol free OPTI-MEM medium with 5% FBS. Then 5 uL of 140,000 cells/mL resuspended cells was dispensed into each well of low base Aurora COC 1,536-well plates (black walled, clear bottom) using a Multidrop Combi dispenser. After overnight culture at 37 deg C with 5% CO2, a total of 23 nL of compounds at 5 selected concentrations from the NPC or positive control (2 mM stock of MG132) in DMSO was transferred to each well of the assay plate using a pintool (Kalypsys, San Diego, CA), and the plates were further incubated at 37 deg C with 5% CO2 for 24 hours. After that, the plates were measured on Acumen Explorer (TTP Lab Tech). The fluorescence was detected by 488 nm/Ex and […].
% is set by controls: 0 for no effect and ±100 for the full control effect; potency is the fitted concentration of half-maximal effect.

Sequence of DNA dC->dU-editing enzyme APOBEC-3F (Homo sapiens) (Q8IUX4 whole entry, looked up): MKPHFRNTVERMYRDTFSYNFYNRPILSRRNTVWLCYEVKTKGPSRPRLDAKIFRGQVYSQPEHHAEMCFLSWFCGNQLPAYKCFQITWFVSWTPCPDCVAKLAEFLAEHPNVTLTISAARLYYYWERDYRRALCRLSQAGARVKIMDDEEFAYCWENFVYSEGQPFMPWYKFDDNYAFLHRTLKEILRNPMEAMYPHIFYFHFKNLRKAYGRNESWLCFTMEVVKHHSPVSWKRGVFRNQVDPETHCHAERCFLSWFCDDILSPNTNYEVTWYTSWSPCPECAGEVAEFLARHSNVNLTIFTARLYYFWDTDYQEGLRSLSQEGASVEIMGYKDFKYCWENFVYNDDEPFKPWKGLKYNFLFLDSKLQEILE

SMILES | Potency | activity, negative = inhibitor
COc1ccc2nccc(/C=C/c3ccc(N(C)C)cc3)c2c1 | 23.1 µM (active) | 
Cc1cc(C)c2cc3c(N)c(C(=O)Nc4c(C)[nH]c(=O)[nH]c4=O)sc3nc2c1 | 18.4 µM (active) | 
CCOC1=C2CN(S(=O)(=O)c3ccc(C)cc3)[C@H](c3cccc4ccccc34)C[C@H]2C(C#N)(C#N)C(C#N)(C#N)C1 |  | -5.71% [at 36.9 µM] (inactive)
CCc1ccc(CNC(=O)Cc2ccc(NC(=O)C3=C(C)OCCS3)cc2)cc1 | 1.12 µM (active) | 
COc1ccc(-c2cc(-c3nnc(COC(=O)c4ccncc4)o3)c3ccccc3n2)cc1OC |  | 4.55% (inactive)
O=C1CN(C(=O)c2cc(Br)c(Br)s2)c2ccccc2N1 | 6.27 µM (active) | 
C=CCN1C(=O)c2cccc3c(N4CCCCC4)ccc(c23)C1=O | 16.4 µM (active) | 
CC(=O)c1cccc(NC(=S)N2c3ccccc3CC2C)c1 (centres undefined) |  | 3.12% [at 36.9 µM] (inactive)
CC(=O)Nc1sc(/C(C#N)=C/c2ccc(Cl)c(Cl)c2)nc1-c1ccc(C)cc1 | 2.59 µM (active) | 
CC(=O)c1sc2nc(-c3cccs3)cc(C(F)(F)F)c2c1N | 16.4 µM (active) | 
COc1ccc(C2C(C#N)=C(N)Oc3cc(N)ccc32)cc1OC (centres undefined) | 12.5 µM (active) | 
COc1cccc(/C(O)=C/c2nc3ccc(C(=O)NCCc4ccc(Cl)cc4)cc3[nH]c2=O)c1 | 16.4 µM (active) | 
Cc1cc(/C=C2\SC(=S)N(Cc3ccco3)C2=O)c(C)n1-c1cccnc1 | 20.6 µM (active) | 
CCOc1ccccc1C1NC(=O)c2ccccc2N1 (centres undefined) | 3.53 µM (active) | 
Cc1ccc(/C=C2/NC(=O)N(Cc3ccccc3F)C2=O)s1 | 4.11 µM (active) | 
O=C(N=c1ccn(-c2nc3ccccc3nc2NS(=O)(=O)c2ccc(Cl)cc2)cc1)c1cccs1 | 16.4 µM (active) | 
COc1cccc(NC(=O)c2sc3nc(C)c(C(=O)Nc4ccc(C)cc4C)c(-c4ccco4)c3c2N)c1 |  | -1.31% (inactive)
COc1cc(NC(=O)c2ccco2)c(C(=O)OCC(=O)c2c[nH]c3ccccc23)cc1OC |  | -10.7% [at 36.9 µM] (inactive)
O=C(Nc1nc(-c2ccccn2)cs1)C1CCCC1 |  | 4.01% (inactive)
N#CC1=C(N)C(C#N)(C#N)[C@H](c2c(F)cccc2F)[C@H]2CC3(CC=C12)OCCO3 | 16.4 µM (active) | 
CCn1c(O)c(/C=N/NC(=O)c2ccncc2)c(=O)n(CC)c1=S |  | 0.342% (inactive)
CC[N+](C)(C)c1ccc(/C=C/c2ccncc2)cc1 | 20.6 µM (active) | 
CCN(CC)CCCNc1ccc2ncn3c4ccc(O)cc4c(=O)c1c23 | 20.6 µM (active) | 

SMILES | Potency | activity, negative = inhibitor
CN(C)c1ccc(/C=C/c2ccnc3ccccc23)cc1C=O | 6.51 µM (active) | 
CCS(=O)(=O)N1N=C(c2cccc(NS(C)(=O)=O)c2)CC1c1ccc(C)cc1 (centres undefined) | 18.4 µM (active) | 
COc1ccccc1Nc1cc2cc(Br)ccc2c(=O)[nH]1 | 7.04 µM (active) | 
Cc1cc(C)c[n+](-c2nc3ccccc3nc2[N-]S(=O)(=O)c2ccc(Br)s2)c1 | 9.2 µM (active) | 
CC[n+]1c(C=C2C=C(C)OC(C)=C2)sc2ccccc21 | 4.61 µM (active) | 
COc1cc(N2CCCC2)c(OC)cc1/C=C(/C#N)c1ccc(Br)cc1 | 2.06 µM (active) | 
NN=C1c2ccccc2C(=O)C1C(=O)C(c1ccccc1)c1ccccc1 (centres undefined) | 12.5 µM (active) | 
COCc1ccc(O)c2ncccc12 |  | -0.742% [at 36.9 µM] (inactive)
Cc1sc2nc(CSCC(=O)Nc3ccccc3C#N)[nH]c(=O)c2c1C |  | -1.56% (inactive)
Cc1ccc(C=NNC(=O)c2cc(-c3cccnc3)nc3ccccc23)o1 | 8.86 µM (active) | 
COc1c(-c2ccc(O)c(O)c2)oc2cc(O)cc(O)c2c1=O | 12.5 µM (active) | 
COc1cc(/C=C(/C#N)c2nc3ccccc3[nH]2)ccc1OC(=O)c1ccco1 |  | 32.9% [at 36.9 µM] (inactive)
O=C(O)c1cc(-c2ccc(/C=C3/SC(=S)N(Cc4ccccc4)C3=O)o2)ccc1Cl | 14.6 µM (active) | 
COc1cc(C2C(C#N)=C(N)Oc3cc(O)ccc32)cc2c1OCO2 (centres undefined) | 15.8 µM (active) | 
Cn1c(=O)[nH]c(=O)c2c1nc(Br)n2Cc1cccc(Br)c1 | 9.94 µM (active) | 
Cc1ccc(-c2nc(SCCOc3ccccc3C)n3[nH]c(=O)cc3n2)cc1 |  | 4.56% (inactive)
CN(C)c1ccc(/C=C/c2ccncc2)cc1 | 9.2 µM (active) | 
Cc1ccnc(NC(=O)Nc2ccc3c(c2)N(C)C(=O)CS3)c1 | 23.1 µM (active) | 
CCCCOc1ccc(-c2nnn(CC(=O)NCc3ccco3)n2)cc1 | 6.27 µM (active) | 
COc1cc(/C=C2/SC(=S)N(Cc3ccccc3)C2=O)cc(Cl)c1O | 3.96 µM (active) | 
CCN(CC)c1ccc2cc(-c3nc(-c4ccc(Cl)cc4Cl)cs3)c(=O)oc2c1 |  | -4.58% (inactive)
CN(C)c1ccc(/C=C2\SC(=S)N(Nc3ncc(C(F)(F)F)cc3Cl)C2=O)cc1 | 6.51 µM (active) | 
COc1ccccc1NC(=O)Cc1ccc(-c2ccccc2)cc1 |  | -0.174% (inactive)

SMILES | Potency | activity, negative = inhibitor
COc1ccc(S(=O)(=O)Nc2cccc(-c3ccc4nncn4n3)c2)cc1F | 1.98 µM (active) | 
CN(C)c1ccc2ccc3cccc4ccc1c2c34 | 13 µM (active) | 
COc1cc(C2Nc3ccc4ncccc4c3C3=C2C(=O)CCC3)ccc1O (centres undefined) | 7.04 µM (active) | 
CCN(CC)c1nc2ccccc2nc1C(C#N)C(=O)NCCc1ccccc1 (centres undefined) | 7.31 µM (active) | 
CCN(CC)c1ccc(/C=C/c2ccccn2)cc1 | 20.6 µM (active) | 
Cc1ccc(NC(=S)N/N=C2\CCCCC2C)cc1 (centres undefined) |  | 13.9% (inactive)
CCN(CC)c1ccc(/C=N/NC(=S)NC)c(O)c1 |  | -12.6% (inactive)
C/C(=N\NC(=O)c1cc(-c2ccncc2)nc2ccccc12)c1ccc(N2CCOCC2)cc1 |  | -25.1% [at 36.9 µM] (inactive)
S=C(NCc1ccco1)Nc1ccc(Cl)cn1 |  | 6.55% (inactive)
CCOc1ccccc1Nc1nnc(-c2cc3cc(OC)ccc3oc2=O)s1 | 9.2 µM (active) | 
COc1cc(C2Nc3ccc4ncccc4c3C3=C2C(=O)CCC3)cc(OC)c1O (centres undefined) | 15.8 µM (active) | 
Cn1c(=O)c2c(nc(NC3CCCC3)n2C)n(C)c1=O |  | 7.15% (inactive)
CCCCOc1ccc(/C=C/C2=CC(C)(C)NC(=S)N2)cc1OCC |  | 4.59% (inactive)
O=C1c2cccc3c(N4CCCCC4)ccc(c23)C(=O)N1c1ccccc1O |  | 26.8% (inactive)
Cc1nc2c3ccccc3n(Cc3ccccc3F)c2s1 | 17.7 µM (active) | 
Cc1cccc(CSc2nc(-c3cccs3)ccc2C#N)c1 |  | -24.3% (inactive)
Cc1ccccc1OCCc1c(C)[nH]c(=S)[nH]c1=O | 2.23 µM (active) | 
O=C(NCc1cccnc1)c1cccc(NS(=O)(=O)c2ccc(Br)cc2)c1 | 6.27 µM (active) | 
Cc1cccc2cc(C#N)c(SCC(=O)N3CC(=O)Nc4ccccc43)nc12 | 7.9 µM (active) | 
N#CC1=C(N)C(C#N)(C#N)[C@H](c2ccoc2)[C@H]2CN(Cc3ccccc3)CC=C12 | 4.98 µM (active) | 
Clc1ccc2c(c1)C(C1=NCCN1)c1ccccc1CS2 (centres undefined) | 3.14 µM (active) | 
COc1cc(/C=N/Nc2cc(C)nc(NS(=O)(=O)c3ccccc3)n2)ccc1O |  | 6.94% (inactive)
COc1ccc(S(=O)(=O)NN(C)c2nc(C(F)(F)F)nc3ccccc23)cc1 | 11.2 µM (active) | 

SMILES | Potency | activity, negative = inhibitor
C=CCOc1ccc2nc(NC(=O)OC)[nH]c2c1 | 2.5 µM (active) | 
Cc1ccc(NC(=S)Nc2ccccn2)c(C)c1 |  | 1.93% (inactive)
COc1ccc2c(c1)/C(=C/c1cc(OC)c(OC)c(OC)c1)C(=O)N2 | 2.23 µM (active) | 
CCOC(=O)COn1c(=O)c(-c2ccc(Br)cc2)[n+]([O-])c2ccccc21 |  | -17.5% (inactive)
CCN(CC)C(=O)c1sc2nc(-c3cccs3)cc(-c3ccc(Cl)cc3)c2c1N | 14 µM (active) | 
CCOc1ccc(NC(=O)N2CC=C(c3c[nH]c4ccccc34)CC2)cc1 | 2.59 µM (active) | 
CC(=O)c1cccc(-c2ccnc3c2CC(C(=O)NCC2CCOCC2)O3)c1 (centres undefined) | 4.44 µM (active) | 
COc1cccc(C2=CC(c3ccccc3)n3nnnc3N2)c1 (centres undefined) | 1.98 µM (active) | 
Cc1ccc(C(=O)c2cc([N+](=O)[O-])ccc2N2CCOCC2)cc1C | 1.77 µM (active) | 
CN1C(=S)N(c2cccnc2)C(=O)/C1=C\c1ccc(N(C)C)cc1 | 9.94 µM (active) | 
CC(=O)N1CCc2nc3sc(C(=O)c4ccc(F)cc4)c(N)c3c(C(F)(F)F)c2C1 | 18.4 µM (active) | 
Oc1sc(C=Nc2ccc(F)cc2)c2ccccc12 | 20.6 µM (active) | 
O=c1[nH]c(NCc2ccco2)nnc1Cc1ccccc1Cl | 12.5 µM (active) | 
CC(C)NC(=S)N/N=C1\CCCCc2ccccc21 |  | 1.48% (inactive)
COc1cc(C(=O)NCCOc2cc(C)cc(C)c2)cc(OC)c1OC | 2.8 µM (active) | 
COc1ccc(NC(=O)C2Cc3c(-c4cccc(C(C)=O)c4)ccnc3O2)cn1 (centres undefined) | 3.14 µM (active) | 
COc1cccc(-c2cnc3c(NC=O)cc(-c4cc(OC)c(OC)c(OC)c4)cn23)c1 | 15.8 µM (active) | 
N#CC1=C(N)Oc2cc(N)ccc2C1c1cccc(F)c1 (centres undefined) | 2.5 µM (active) | 
Cc1ccc(NC(=O)/C(C#N)=C\c2ccc(-c3ccc(Cl)cc3)o2)c(C)c1 | 13 µM (active) | 
Cc1cc(C)c(N2C(=O)CC(Sc3ccccc3N)C2=O)c(C)c1 (centres undefined) | 15.8 µM (active) | 
